Screens as filed in PubChem.
A selection: hits, their analogues and other compounds. The true share with any hit is near 2.5%.
rCAG binder-1 – binds r(CAG) RNA repeats. r(CAG) RNA repeat, TO-PRO-1 dye displacement fluorescence. inhibition, % at 3 µM. 370,000 compounds, 1.3% hits;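 active = inhibition above the plate cutoff, the mean of all test compounds on that plate plus 3 SD, cut at about 35% in these data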;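 also: higher means more dye released from RNA so lower well fluorescence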
Granule exo inh – blocks lytic granule exocytosis; TALL-104 LAMP-1 surface exposure, flow cytometry; cells stimulated with thapsigargin and PMA; inhibition, % at 10 µM; 360,000 compounds, 0.66% hits;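 active = inhibition above about 55%, limit read from the data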
PG9 binder – binds the HIV-1 gp120 antibody PG9. AID 624416. 360,000 compounds, 0.43% hits. TR-FRET gp120-PG9 antibody binding. inhibition, % at 6.7 µM; in the data active = inhibition above about 8.5%
ABCB6 inh MLPCN – human ABCB6 transporter inhibition | K562-ABCB6 porphyrin accumulation, flow cytometry, 1 h; stronger effect = lower value | Q9NP58 | fluorescence ratio to DMSO, % at 10 µM | 360,000 compounds, 0.19% hits | AID 602162;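 active = fluorescence ratio to DMSO below 75%, the collection mean minus 3 SD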;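 also: signal is porphyrin accumulated inside mitochondria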
Target sequence (Q9NP58 whole entry, looked up): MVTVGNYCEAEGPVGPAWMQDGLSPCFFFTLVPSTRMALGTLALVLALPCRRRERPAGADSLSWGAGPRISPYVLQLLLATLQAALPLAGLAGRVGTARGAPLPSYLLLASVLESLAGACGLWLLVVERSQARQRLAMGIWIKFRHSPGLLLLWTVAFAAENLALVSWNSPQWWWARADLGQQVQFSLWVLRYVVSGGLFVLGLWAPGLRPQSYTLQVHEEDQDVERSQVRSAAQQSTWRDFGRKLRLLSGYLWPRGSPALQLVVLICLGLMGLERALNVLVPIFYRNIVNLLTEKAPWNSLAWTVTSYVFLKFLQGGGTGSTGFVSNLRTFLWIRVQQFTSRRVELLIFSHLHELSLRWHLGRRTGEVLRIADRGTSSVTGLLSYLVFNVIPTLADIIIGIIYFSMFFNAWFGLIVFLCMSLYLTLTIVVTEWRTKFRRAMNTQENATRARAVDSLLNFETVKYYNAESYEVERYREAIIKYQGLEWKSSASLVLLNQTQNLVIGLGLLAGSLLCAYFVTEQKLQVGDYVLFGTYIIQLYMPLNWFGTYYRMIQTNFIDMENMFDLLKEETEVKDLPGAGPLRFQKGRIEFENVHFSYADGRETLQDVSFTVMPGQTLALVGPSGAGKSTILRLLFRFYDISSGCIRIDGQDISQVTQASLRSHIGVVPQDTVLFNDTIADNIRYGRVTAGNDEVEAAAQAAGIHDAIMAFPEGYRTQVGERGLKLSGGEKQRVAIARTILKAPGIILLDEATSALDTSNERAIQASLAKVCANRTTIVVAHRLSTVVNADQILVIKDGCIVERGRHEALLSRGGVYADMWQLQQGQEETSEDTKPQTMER
rCAG binder conf – r(CAG) RNA repeat binding, confirmation. shares compounds with rCAG binder-1. 4,300 compounds, 70% hits. TO-PRO-1 dye displacement fluorescence. AID 652065. inhibition, % at 3 µM;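 active = inhibition above a per-plate cutoff, the mean inhibition of sample wells plus 3 SD, cut at about 35% in these data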;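 also: loss of TO-PRO-1 fluorescence as compound displaces dye from 1x1 AA loop RNA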
DNA CAG counter – DNA CAG dye complex inhibition counter-screen; shares compounds with rCAG binder-1; d(CAG) DNA oligo TO-PRO-1 dye displacement, fluorescence; inhibition, % at 3 µM; 4,300 compounds, 94% hits; AID 652068;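 active = inhibition above its plate's cutoff, the mean test-well inhibition plus 3 SD, cut at about 4.8% in these data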;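 also: hits displace the dye from DNA and so lower well fluorescence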
DNA CAG DR – counter-screen for rCAG binders: inhibitors of DNA CAG TO-PRO-1 complex; shares compounds with rCAG binder-1; DNA CAG/GTC duplex TO-PRO-1 dye displacement fluorescence; IC50, µM; 250 compounds, 20% hits; in the data active = IC50 below about 10 µM
dCAG DNA bind – inhibits DNA CAG/GTC TO-PRO-1 complex, rCAG binder counter-screen. d(CAG) DNA duplex TO-PRO-1 dye displacement, fluorescence. 30 compounds, 80% hits. IC50, µM. shares compounds with rCAG binder-1. AID 720649
rCAG binder-2 – binds r(CAG) RNA repeats in late stage dose response; 30 compounds, 100% hits; shares compounds with rCAG binder-1; r(CAG) RNA TO-PRO-1 dye displacement, fluorescence; IC50, µM
Numbers stand for hits; 0 = inactive; - = no result given. Unless noted, no rule for the calls is given here.

SMILES	rCAG binder-1	Granule exo inh	PG9 binder	ABCB6 inh MLPCN	rCAG binder conf	DNA CAG counter	others
C/C(=N\Nc1ccc(Cl)c(C(=O)O)c1)c1ccc(Br)s1	42.6	0	0	0	47.7	13.4
COc1ccc(NC(=O)Nc2cccc(OC)c2)cc1	0	0	0	0	-	-
CC(C)C[C@@H](C(=O)N[C@@H](C(=O)O)c1ccccc1)N1C(=O)N2CCc3c([nH]c4ccccc34)[C@@]2(C)C1=O	43	0	0	0	43	12
CC(C)(C)c1nc(NC(=O)Nc2ccccc2)sc1Br	36.2	0	0	0	0	15.7
Cc1ccc(NC(=O)CN2C(=O)S/C(=C/c3ccc(O)c([N+](=O)[O-])c3)C2=O)cc1C	93.7	0	0	0	79.7	46.1
COc1ccc(/C=N/n2c(-c3ccc(C)cc3)n[nH]c2=S)cc1OC	0	0	0	0	-	-
O=C(NCC1CCCCC1)c1csc([C@@H]2C[C@H](O)[C@@H](CO)O2)n1	0	0	0	0	-	-
COc1ccc(CCN2CCC(CN3C(=S)NC[C@@H]3Cc3ccccc3)CC2)cc1OC	0	-	0	-	-	-
Cc1ccc2[nH]c(C)c(/C=N/Nc3nc4ccccc4s3)c2c1	64.6	0	0	0	46.7	26.3
COc1cccc(NC(=O)Nc2nc(SC(C)(C)C)ns2)c1	74	0	0	0	41	32
CCCc1nn(C)c(C(N)=O)c1[N+](=O)[O-]	0	0	0	0	-	-
COc1ccc(C(=O)Nc2cc(C(=O)c3ccccc3)c(C)oc2=O)cc1	0	0	0	0	-	-
COc1cc(/C=C(\C#N)C(=O)NC2CCCCC2)ccc1OCc1ccc(C(=O)O)cc1	39.9	0	0	0	38.0	9.2
COC(=O)[C@]12C[C@H](CC(=O)N3CCSCC3)C(=O)N(Cc3ccc4c(c3)OCO4)C1=C[C@H](COCc1ccccc1)O[C@@H]2C	0	-	0	-	-	-
O=C(NCC(c1ccco1)N1CCCCC1)c1ccc(COc2ccccc2)cc1 (stereo unspecified)	0	0	0	0	-	-
CC(C)N(C(=O)[C@H]1CC(CC(=O)NCCCn2ccnc2)C(=O)N2CCc3c([nH]c4ccccc34)[C@]12C)C(C)C (stereo partly specified)	0	0	0	0	-	-
CCc1nnc(NS(=O)(=O)c2ccc(NC(=S)NC(=O)/C=C/c3ccc(OC)cc3)cc2)s1	0	0	0	0	-	-
O=C(C1=C(O)C(=O)N(CCN2CCOCC2)C1c1cccc(O)c1)c1cc2ccccc2o1 (stereo unspecified)	0	0	0	0	-	-
COC(=O)c1ccc(N2NC(=O)/C(=C/c3ccc(OC)c(OC)c3)C2=O)cc1	0	0	0	0	-	-
CCc1nnc(NS(=O)(=O)c2ccc(NC(=O)c3ccc(C#N)cc3)cc2)s1	36	0	0	0	0	0
CCCCCCCCN1C(=O)[C@H](CC(=O)NCCCOC)C[C@@]2(C(=O)OC)CC(C)(C)CC=C12	0	0	0	-	-	-
CCn1nc(NS(=O)(=O)c2ccc(NC(C)=O)cc2)c2cc3cccc(C)c3nc21	39.0	0	0	0	0	0
CCc1ccc2nc3c(c(C(=O)O)c2c1)CCC3	0	0	0	0	-	-
O=C(O)c1ccccc1-c1ccccc1C(=O)Nc1ccc(-c2nc3cc(Cl)ccc3o2)cc1	71	0	0	0	85	54
COc1ccc(/C=C2/C(=O)N(c3nc4ccccc4s3)N=C2CSc2ccc(Cl)cc2)cc1	71	0	0	0	72	51
SMILES	rCAG binder-1	Granule exo inh	PG9 binder	ABCB6 inh MLPCN	rCAG binder conf	DNA CAG counter	others
Cc1nn(Cc2ccccc2Cl)c2sc(C(=O)Nc3nccs3)cc12	0	0	0	0	-	-
Cc1ccc(C(=O)COC(=O)c2ccco2)cc1C	0	0	0	0	-	-
COc1ccc(OC)c(NC(=O)Nc2c(O)ccc3ccccc23)c1	0	0	0	0	-	-
Cc1ccc(-n2ncc3c2CC(C)(C)CC3NC(=O)CCc2cccnc2)cc1 (stereo unspecified)	0	0	0	0	-	-
COc1ccc(S(=O)(=O)N2CCCC2C(=O)Nc2ccc(C)cc2)cc1 (stereo unspecified)	0	0	0	0	-	-
CC(C)C(NC(=O)c1ccc(Cl)cc1Cl)C(=O)NCCc1ccccn1 (stereo unspecified)	0	0	0	0	-	-
O=C(Nc1ccc(F)c(Cl)c1)c1cncs1	0	0	0	0	-	-
Cc1nc(Cl)c2c(n1)N(CC(N)=O)C(=O)CO2	0	0	0	0	-	-
NC1(C(=O)O)CSSC1	0	0	0	0	-	-
COc1ccc(Oc2ccc(C(F)(F)F)cc2NC(=O)CC(CC(=O)O)c2ccccc2)cc1 (stereo unspecified)	46.1	0	0	0	42.5	8.0
O=C(COc1ccccc1/C=C1\SC(=S)NC1=O)Nc1ccc(F)cc1	39	0	0	0	71	32	DNA CAG DR=0;dCAG DNA bind=2.8;rCAG binder-2=1.1
O=C(NCc1ccccn1)C1Nc2ccc(OC(F)(F)F)cc2C2C=CCC12 (stereo unspecified)	37	0	0	0	0	0
CCCCC[C@@H]1C=C(C(=O)O)[C@H](c2ccc(OC)c(OC)c2)N1S(=O)(=O)c1ccc(C)cc1	49.9	0	0	0	43.6	13.6
O=C(O)c1cc(N/N=C/c2ccc(-c3ccccc3)cc2)ccc1Cl	62.5	0	0	0	75.6	40.2
COc1ccc(OC)c(C(=O)COC(=O)c2ccc([N+](=O)[O-])o2)c1	0	0	0	0	-	-
Cc1cc(N/N=C/c2cccc(Cl)c2)nc(NCc2ccccc2)n1	0	0	0	0	-	-
CCc1nnc(NS(=O)(=O)c2ccc(NC(=O)c3cccc(Cl)c3)cc2)s1	54	0	0	0	50	10	DNA CAG DR=0
CC1CCN(S(=O)(=O)c2ccc3c(c2)c(=O)c(C(=O)NCc2cccs2)cn3C)CC1	43	0	0	0	0	7.5
O=C1NC(=S)/C(=C\c2ccc(-c3ccccc3Cl)o2)S1	80	0	0	0	67	34
COc1cc2c(cc1OC)C(c1ccccc1)N(Cc1ccc(S(=O)(=O)NC(=O)c3ccco3)cc1)CC2 (stereo unspecified)	39.8	0	0	0	39.4	11.3
CCN(C(=O)CSc1n[nH]c(-c2ccc(OC)cc2)n1)c1c(N)n(Cc2ccccc2)c(=O)[nH]c1=O	0	0	0	0	-	-
